Data published in PubChem BioAssay (EPA / NIEHS).
The source made the active and inactive calls. The calls were made as follows: active = hit-call score of the fitted dose curve at least 0.9, where 1 is the maximum; inactive = score below 0.9.

Experiments:
Conditions in all cases: mRNA level, 48 h; actives raise or lower the signal
[1] = read-out: Cytochrome P450 (CYP24A1), CYP24A1 (gene 1591); test: LTEA_HepaRG_CYP24A1: Life Technologies and Expression Analysis (LTEA) Assay for Cytochrome P450 (CYP24A1) using HepaRG (AID 2283478)
Method in brief: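 qRT-PCR read-out: CYP24A1 transcript levels normalized to three housekeeping genes, bidirectional curve fits against 0.5% DMSO baseline. Human HepaRG cells treated 48 h with chemicals at eight concentrations from 100 uM in half-log steps.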

[2] = read-out: Cytochrome P450 (CYP1A2), CYP1A2 (gene 1544); test: LTEA_HepaRG_CYP1A2: Life Technologies and Expression Analysis (LTEA) Assay for Cytochrome P450 (CYP1A2) using HepaRG (AID 2283479)
Method in brief: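 HepaRG, 48 h exposure, top 100 uM, half-log 8-pt, 0.5% DMSO vehicle, duplicates. Readout: TaqMan qRT-PCR of CYP1A2 mRNA, housekeeping-normalized (ACTB/GAPDH/POLR2A). Gain/loss fit relative to DMSO baseline.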

[3] = read-out: cysteine-aspartic acid protease (CASP8), CASP8 (gene 841); test: LTEA_HepaRG_CASP8: Life Technologies and Expression Analysis (LTEA) Assay for cysteine-aspartic acid protease (CASP8) using HepaRG (AID 2283480)
Method in brief: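 Differentiated HepaRG cells in serum-free induction medium, 48 h exposure, eight-point half-log series from 100 uM in 0.5% DMSO, duplicates. CASP8 mRNA by qRT-PCR, normalized to ACTB, GAPDH, POLR2A; bidirectional fit versus DMSO.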

[4] = read-out: Cytochrome P450 (CYP2B6), CYP2B6 (gene 1555); test: LTEA_HepaRG_CYP2B6: Life Technologies and Expression Analysis (LTEA) Assay for Cytochrome P450 (CYP2B6) using HepaRG (AID 2283481)
Method in brief: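 Read-out is CYP2B6 mRNA by TaqMan qRT-PCR, normalized to three housekeeping genes and fitted bidirectionally against 0.5% DMSO baseline. Human HepaRG cells received test chemicals for 48 h, top concentration 100 uM, half-log dilutions.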

[5] = read-out: Cytochrome P450 2C19 (Homo sapiens) (UniProt P33261); test: LTEA_HepaRG_CYP2C19: Life Technologies and Expression Analysis (LTEA) Assay for CYP2C19 using HepaRG (AID 2283482)
Method in brief: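 HepaRG, 48 h chemical exposure, 8-pt half-log series from 100 uM in 0.5% DMSO, duplicates. Readout: CYP2C19 mRNA by TaqMan qRT-PCR, housekeeping-normalized. Bidirectional fit vs DMSO baseline; phenobarbital 1mM as induction control.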

CYP2C8 (gene 1558) = test: LTEA_HepaRG_CYP2C8: Life Technologies and Expression Analysis (LTEA) Assay for CYP2C8 using HepaRG (AID 2283483)
Method in brief: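 Differentiated HepaRG cells in serum-free induction medium exposed 48 h in duplicate to 8 half-log concentrations from 100 uM in 0.5% DMSO. CYP2C8 mRNA by qRT-PCR normalized to ACTB, GAPDH, POLR2A; bidirectional fit versus DMSO.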

CYP2C9 (gene 1559) = test: LTEA_HepaRG_CYP2C9: Life Technologies and Expression Analysis (LTEA) Assay for CYP2C9 using HepaRG (AID 2283484)
Method in brief: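 Differentiated human HepaRG cells in serum-free induction medium were exposed 48 h to chemicals in 8-point half-log series from 100 uM (0.5% DMSO), in duplicate. CYP2C9 mRNA was measured by qRT-PCR, normalized to ACTB/GAPDH/POLR2A, with bidirectional fitting versus DMSO.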

CYP2E1 (gene 1571) = test: LTEA_HepaRG_CYP2E1: Life Technologies and Expression Analysis (LTEA) Assay for CYP2E1 using HepaRG (AID 2283485)
Method in brief: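 Differentiated HepaRG cells were treated in duplicate for 48 h with chemicals in 0.5% DMSO, from 100 uM downward in half-log dilutions. RNA was then analysed by qRT-PCR for CYP2E1 induction or loss.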

CYP4A11 (gene 1579) = test: LTEA_HepaRG_CYP4A11: Life Technologies and Expression Analysis (LTEA) Assay for CYP4A11 using HepaRG (AID 2283486)
Method in brief: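 CYP4A11 transcript levels were quantified by TaqMan qRT-PCR after HepaRG human liver cells were treated for 48 hours with test chemicals (top 100 uM, half-log dilutions, 0.5% DMSO). Gain or loss of signal was fitted relative to DMSO.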

[6] = read-out: Cytochrome P450 3A4 (Homo sapiens) (UniProt P08684); test: LTEA_HepaRG_CYP3A4: Life Technologies and Expression Analysis (LTEA) Assay for CYP3A4 using HepaRG (AID 2283487)
Method in brief: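 In a human hepatic line (HepaRG), duplicate wells were treated 48 h with up to 100 uM chemical in half-log dilutions. Endpoint: CYP3A4 mRNA induction or loss relative to 0.5% DMSO vehicle, by qRT-PCR.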

[7] = read-out: DNA damage-inducible transcript 3 (DDIT3), DDIT3 (gene 1649); test: LTEA_HepaRG_DDIT3: Life Technologies and Expression Analysis (LTEA) Assay for DNA damage-inducible transcript 3 (DDIT3) using HepaRG (AID 2283488)
Method in brief: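 Changes in DDIT3 transcript, in either direction relative to 0.5% DMSO vehicle, were quantified by TaqMan qRT-PCR after 48 h chemical exposure of HepaRG cells at 8 concentrations, maximum 100 uM.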

[8] = read-out: Pro-epidermal growth factor (Homo sapiens) (UniProt P01133); test: LTEA_HepaRG_EGF: Life Technologies and Expression Analysis (LTEA) Assay for Epidermal growth factor (EGF) using HepaRG (AID 2283489)
Method in brief: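 qRT-PCR readout of EGF transcript after 48 h chemical exposure of HepaRG cells; eight concentrations from 100 uM down in half-log steps, duplicate wells, 0.5% DMSO vehicle. Bidirectional curve fitting against DMSO baseline.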

[9] = read-out: Early growth response protein 1 (EGR1) transcription factor, EGR1 (gene 1958); test: LTEA_HepaRG_EGR1: Life Technologies and Expression Analysis (LTEA) Assay for Early growth response protein 1 (EGR1) transcription factor using HepaRG (AID 2283490)
Method in brief: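 Differentiated HepaRG cells in serum-free induction medium exposed 48 hours, duplicate, to 8 half-log concentrations up to 100 uM in 0.5% DMSO. EGR1 mRNA measured by TaqMan qRT-PCR, normalized to ACTB, GAPDH, POLR2A; bidirectional fit versus DMSO.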

[10] = read-out: Ezrin (EZR), EZR (gene 7430); test: LTEA_HepaRG_EZR: Life Technologies and Expression Analysis (LTEA) Assay for Ezrin (EZR) using HepaRG (AID 2283491)
Method in brief: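 Gain or loss of EZR mRNA is scored relative to 0.5% DMSO in human HepaRG cultures treated 48 h with test chemicals in duplicate, eight half-log concentrations from 100 uM.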

CYP3A5 (gene 1577) = test: LTEA_HepaRG_CYP3A5: Life Technologies and Expression Analysis (LTEA) Assay for CYP3A5 using HepaRG (AID 2283493)
Method in brief: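 mRNA induction or loss of CYP3A5 assessed in HepaRG after 48 h dosing, 100 uM top concentration, duplicate wells; TaqMan qRT-PCR with ACTB, GAPDH, POLR2A normalization; 0.5% DMSO as negative control.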

[11] = read-out: Fatty Acid-Binding Protein 1 (FABP1), FABP1 (gene 2168); test: LTEA_HepaRG_FABP1: Life Technologies and Expression Analysis (LTEA) Assay for Fatty Acid-Binding Protein 1 (FABP1) using HepaRG (AID 2283494)
Method in brief: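 Differentiated human HepaRG cells exposed 48 h in serum-free induction medium to eight half-log concentrations up to 100 uM (0.5% DMSO), duplicate. FABP1 mRNA by qRT-PCR, normalised to ACTB, GAPDH, POLR2A; bidirectional fitting against DMSO.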

[12] = read-out: Cytochrome P450 4A22 (Homo sapiens) (UniProt Q5TCH4); test: LTEA_HepaRG_CYP4A22: Life Technologies and Expression Analysis (LTEA) Assay for Cytochrome P450 4A22 (CYP4A22) using HepaRG (AID 2283495)
Method in brief: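 HepaRG, 48 h post-plating -> serum-free induction medium; dosed 48 h, duplicate, 8 conc. (100 uM top, half-log), 0.5% DMSO. Readout: CYP4A22 mRNA by qRT-PCR, ACTB/GAPDH/POLR2A normalization; gain/loss fit relative to DMSO.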

[13] = read-out: Cytochrome P450 7A1 (Homo sapiens) (UniProt P22680); test: LTEA_HepaRG_CYP7A1: Life Technologies and Expression Analysis (LTEA) Assay for Cytochrome P450 7A1 (CYP7A1) using HepaRG (AID 2283496)
Method in brief: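 Gene expression endpoint in human HepaRG liver cells treated for 48 h with test chemicals (up to 100 uM, 0.5% DMSO). Values come from bidirectional concentration-response fitting versus DMSO.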

[14] = read-out: Glutathione S-Transferase (GSTA2), GSTA2 (gene 2939); test: LTEA_HepaRG_GSTA2: Life Technologies and Expression Analysis (LTEA) Assay for Glutathione S-Transferase (GSTA2) using HepaRG (AID 2283497)
Method in brief: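 Differentiated human HepaRG cells were exposed in duplicate for 48 h in serum-free induction medium, 8 points from 100 uM top in half-log steps, 0.5% DMSO. GSTA2 mRNA was measured by TaqMan qRT-PCR, normalized to ACTB, GAPDH and POLR2A; bidirectional fit versus DMSO.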

[15] = read-out: Cytochrome P450 3A7 (Homo sapiens) (UniProt P24462); test: LTEA_HepaRG_CYP3A7: Life Technologies and Expression Analysis (LTEA) Assay for CYP3A7 using HepaRG (AID 2283492)
Method in brief: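 CYP3A7 transcript levels were read by TaqMan qRT-PCR on Fluidigm arrays after 48 h chemical exposure of human HepaRG cells, with housekeeping-gene normalisation. Eight half-log concentrations up to 100 uM in 0.5% DMSO were tested in duplicate.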

Measured: AC50

Sequence of Cytochrome P450 3A4 (Homo sapiens) (P08684 whole entry, looked up): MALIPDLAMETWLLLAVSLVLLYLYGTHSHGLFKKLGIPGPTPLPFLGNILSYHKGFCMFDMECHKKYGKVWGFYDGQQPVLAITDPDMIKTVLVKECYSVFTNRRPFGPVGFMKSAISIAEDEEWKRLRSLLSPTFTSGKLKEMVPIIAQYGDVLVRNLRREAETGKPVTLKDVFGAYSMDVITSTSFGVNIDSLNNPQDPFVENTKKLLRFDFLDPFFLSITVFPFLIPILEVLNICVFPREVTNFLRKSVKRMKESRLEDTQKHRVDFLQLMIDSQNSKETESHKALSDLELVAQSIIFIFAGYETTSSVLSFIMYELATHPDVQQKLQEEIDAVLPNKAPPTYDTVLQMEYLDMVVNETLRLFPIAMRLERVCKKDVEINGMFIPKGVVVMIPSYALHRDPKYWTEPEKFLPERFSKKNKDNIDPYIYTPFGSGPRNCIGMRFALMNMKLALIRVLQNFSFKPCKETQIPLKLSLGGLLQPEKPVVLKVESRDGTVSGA
Sequence of Cytochrome P450 2C19 (Homo sapiens) (P33261 whole entry, looked up): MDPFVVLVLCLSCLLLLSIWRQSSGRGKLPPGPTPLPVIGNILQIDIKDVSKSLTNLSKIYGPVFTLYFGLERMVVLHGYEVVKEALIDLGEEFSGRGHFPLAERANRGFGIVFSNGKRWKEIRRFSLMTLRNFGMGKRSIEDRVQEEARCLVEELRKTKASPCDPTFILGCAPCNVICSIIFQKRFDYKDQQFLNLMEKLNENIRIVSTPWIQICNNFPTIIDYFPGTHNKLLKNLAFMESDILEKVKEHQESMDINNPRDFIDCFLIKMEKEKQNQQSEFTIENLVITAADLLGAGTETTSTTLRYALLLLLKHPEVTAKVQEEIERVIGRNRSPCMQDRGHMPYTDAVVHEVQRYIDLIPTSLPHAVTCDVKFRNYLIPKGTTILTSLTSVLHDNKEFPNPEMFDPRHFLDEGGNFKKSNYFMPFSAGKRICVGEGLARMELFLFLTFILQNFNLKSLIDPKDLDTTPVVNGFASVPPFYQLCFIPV
Sequence of Cytochrome P450 3A7 (Homo sapiens) (P24462 whole entry, looked up): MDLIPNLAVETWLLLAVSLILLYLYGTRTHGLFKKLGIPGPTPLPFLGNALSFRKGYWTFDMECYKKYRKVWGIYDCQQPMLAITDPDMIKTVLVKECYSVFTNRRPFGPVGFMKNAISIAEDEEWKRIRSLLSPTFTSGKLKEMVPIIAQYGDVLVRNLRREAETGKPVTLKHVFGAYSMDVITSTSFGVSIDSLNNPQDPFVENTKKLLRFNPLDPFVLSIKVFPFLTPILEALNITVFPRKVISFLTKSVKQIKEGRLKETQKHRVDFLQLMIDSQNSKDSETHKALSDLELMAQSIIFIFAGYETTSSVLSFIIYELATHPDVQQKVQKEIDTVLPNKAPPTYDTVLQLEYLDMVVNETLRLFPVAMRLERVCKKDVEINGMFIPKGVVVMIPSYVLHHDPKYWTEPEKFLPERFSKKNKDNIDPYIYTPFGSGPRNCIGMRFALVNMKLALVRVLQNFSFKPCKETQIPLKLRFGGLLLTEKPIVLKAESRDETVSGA

CCCCCCCCC(=O)O
not listed: [14] | [15]
inactive: all other assays above

CC(=O)CC(C)(C)O
not listed: [1] | [14] | [15]
inactive: all other assays above

c1ccc2cc3c(ccc4ccccc43)cc2c1
active: [2] 1.99 µM | [4] 9.39 µM | [5] 15.2 µM | CYP2C8 (gene 1558) 13.7 µM | CYP2C9 (gene 1559) 11.8 µM | CYP2E1 (gene 1571) 22.3 µM | CYP4A11 (gene 1579) 32.8 µM | [6] 3.99 µM | [7] 17.7 µM | [9] 27.9 µM | CYP3A5 (gene 1577) 7.18 µM | [11] 21.7 µM | [12] 26 µM | [13] 20.6 µM | [14] 8.52 µM
inactive: [3] | [8] | [10]

CC(C)CCCCCCOC(=O)CCCCC(=O)OCCCCCCC(C)C
active: [2] 50 µM | [4] 31.8 µM
not listed: [7] | [12] | [14] | [15]
inactive: all other assays above

CC[C@H](C)[C@@H](C(=O)O)n1sc2ccccc2c1=O
active: [2] 50 µM | [4] 10.1 µM
not listed: [1] | [15]
inactive: all other assays above

Oc1cccc(O)c1
not listed: [1] | [14]
inactive: all other assays above
